The values below come from PubChem BioAssay (NCI).

Among the test systems are SR leukemia; RPMI-8226 leukemia; OVCAR-8 ovarian; OVCAR-5 ovarian; SK-OV-3 ovarian; IGROV1 ovarian; OVCAR-3 ovarian; HS 578T breast; NCI/ADR-RES ovarian; T-47D breast; MDA-MB-435 melanoma; SW-620 colon; MCF7 breast; HCT-116 colon; HCC-2998 colon; KM12 colon; BT-549 breast.
Common to all, as to test: NCI-60 one-dose screen, 48 h (100 = growth as untreated, 0 = no growth, -100 = all killed)
Details in all cases: 10 µM unless noted

Compounds without any hit were thinned out: in the full panel of roughly 83,000, 20% have a hit.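 Note: values are percent growth. 100 is the growth of untreated cells, values between 100 and 0 indicate rising inhibition; between -100 and 0 indicates cell death.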 A number with no mark means an inactive call. The source made the active and inactive calls. How the source made its calls: active means growth percent below 10; inactive means the rest.

For the molecule `O=C(N/N=C\c1c(O)ccc2ccccc12)C1CC1`, the growth is 18.3% with SR leukemia; 40.4% in the experiment with RPMI-8226 leukemia; 33.1% in the experiment with OVCAR-8 ovarian; 90.9% in the experiment on OVCAR-5 ovarian; 44.9% with SK-OV-3 ovarian; 24.3% with IGROV1 ovarian. Further, the growth with OVCAR-3 ovarian was 1.02% (active); in the experiment on HS 578T breast, 74.6%; in the experiment with NCI/ADR-RES ovarian it was 9.42% (active); in the experiment on T-47D breast, 53.6%; with MDA-MB-435 melanoma it was 64.9%; in the experiment on SW-620 colon, 51.7%. The growth with MCF7 breast was 31.1%; in the experiment with HCT-116 colon it was 13.1%; with HCC-2998 colon, 101%; in the experiment with KM12 colon it was 51.6%.

In the case of `CC(C)(C)c1ccc(OCCCCCCCN2CCNCC2)cc1`, the growth in the experiment with SR leukemia was -10.4% (active); in the experiment with RPMI-8226 leukemia, -17% (active); in the experiment with OVCAR-8 ovarian, 71.3%; in the experiment on OVCAR-5 ovarian, 68.5%; with SK-OV-3 ovarian it was 81.5%; with OVCAR-3 ovarian, 62%. For the same molecule, the growth in the experiment with HS 578T breast is 24.9%; with NCI/ADR-RES ovarian, 71.7%; with T-47D breast, 6.54% (active); in the experiment on BT-549 breast, 69.7%; in the experiment on MDA-MB-435 melanoma, 50.8%; in the experiment on SW-620 colon, -31.9% (active). The growth in the experiment with MCF7 breast is -20.1% (active); in the experiment on HCT-116 colon, -1.04% (active); in the experiment on HCC-2998 colon, -4.86% (active); with KM12 colon it was 36.1%.

Regarding `O=[N+]([O-])c1cccc(/C=N\Nc2ccccc2)c1`, the growth was 89.6% in the experiment on SR leukemia; 86.5% in the experiment with RPMI-8226 leukemia; 63.8% in the experiment with OVCAR-8 ovarian; 74.7% in the experiment with OVCAR-5 ovarian; 95.8% with SK-OV-3 ovarian; 60.1% with IGROV1 ovarian. The growth in the experiment on OVCAR-3 ovarian was 73.1%; in the experiment on HS 578T breast it was 71.7%; with NCI/ADR-RES ovarian, 48.7%; in the experiment with T-47D breast it was 55.8%; with MDA-MB-435 melanoma, 53.8%; with SW-620 colon, 71.3%. In addition, the growth in the experiment with MCF7 breast was 64.5%; with HCT-116 colon, 58.3%; in the experiment with HCC-2998 colon, 83.8%; in the experiment with KM12 colon it was 38.8%.

In the case of `Nc1c(Cl)cc(N=Nc2ccccc2)cc1Cl`, the growth with SR leukemia was 85.4%; in the experiment with RPMI-8226 leukemia, 89.9%; with OVCAR-8 ovarian it was 104%; in the experiment on OVCAR-5 ovarian, 31.5%; with SK-OV-3 ovarian, 99%; in the experiment on IGROV1 ovarian, 12.5%. The growth in the experiment with OVCAR-3 ovarian was 84.6%; with HS 578T breast, 94.8%; in the experiment on NCI/ADR-RES ovarian, 100%; in the experiment with T-47D breast, 49.6%; in the experiment with MDA-MB-435 melanoma, 105%; with SW-620 colon, 88.8%. For the same molecule, the growth in the experiment on MCF7 breast was 19.7%; in the experiment on HCT-116 colon, 67.4%; in the experiment on HCC-2998 colon, 87.1%; in the experiment on KM12 colon, 85.7%.

On to `COc1cc(-c2c(C#N)c(-c3cccs3)nc3c2c(-c2ccccc2)nn3-c2ccccc2)ccc1O`, for which the growth with SR leukemia was 60.5%; in the experiment on RPMI-8226 leukemia it was 94.3%; in the experiment on OVCAR-8 ovarian, 84.2%; in the experiment with OVCAR-5 ovarian, 95.4%; with SK-OV-3 ovarian, 82.7%; with IGROV1 ovarian, 91.3%. Moreover, the growth is 101% in the experiment on OVCAR-3 ovarian; 78.6% in the experiment on HS 578T breast; 56.8% in the experiment with T-47D breast; 101% in the experiment with BT-549 breast; 74.8% in the experiment with MDA-MB-435 melanoma; 88% in the experiment on SW-620 colon. Further, the growth in the experiment with MCF7 breast was 76.4%; with HCT-116 colon it was 56.8%; in the experiment on HCC-2998 colon it was 99.6%; with KM12 colon, 78.4%.

For `C#Cc1cc2c(N)c(C(=O)c3cc(OC)c(OC)c(OC)c3)[nH]c2cc1OC`, the growth is 7.33% (active) in the experiment with SR leukemia; 26.7% with RPMI-8226 leukemia; 47.8% in the experiment with OVCAR-8 ovarian; 37.5% in the experiment with OVCAR-5 ovarian; 28.8% in the experiment with SK-OV-3 ovarian; 32.6% with IGROV1 ovarian. Also, the growth is 0.789% (active) in the experiment on OVCAR-3 ovarian; 1.91% (active) with HS 578T breast; 21.9% in the experiment with NCI/ADR-RES ovarian; 25.7% with T-47D breast; 57.4% in the experiment with BT-549 breast; -15.8% (active) with MDA-MB-435 melanoma. For the same molecule, the growth is 18.4% in the experiment with SW-620 colon; 19.7% in the experiment with MCF7 breast; 29.9% with HCT-116 colon; 64.3% in the experiment with HCC-2998 colon; 31.5% in the experiment on KM12 colon.

`C=CC(=O)N[C@H](Cc1ccc(-c2cc(Cl)cc(Cl)c2)cc1)[C@H](O)[C@@H](O)C(=O)O`: the growth with SR leukemia is 81.6%; in the experiment with RPMI-8226 leukemia, 82.7%; in the experiment with OVCAR-8 ovarian it was 90.9%; in the experiment on OVCAR-5 ovarian it was 96%; with SK-OV-3 ovarian it was 78.6%; in the experiment with IGROV1 ovarian, 96.7%. Further, the growth in the experiment on OVCAR-3 ovarian was 101%; with HS 578T breast it was 95.5%; in the experiment on NCI/ADR-RES ovarian it was 101%; with T-47D breast it was 90%; in the experiment on BT-549 breast it was 87.4%; with MDA-MB-435 melanoma, 102%. Further, the growth is 98.1% in the experiment with SW-620 colon; 87% with MCF7 breast; 75.5% in the experiment on HCT-116 colon; 109% in the experiment with HCC-2998 colon; 99.3% in the experiment on KM12 colon.

On to `Nc1c(C(=O)Nc2c(Cl)cccc2Cl)sc2nc3c(cc12)CCCC3`, for which the growth was 12% with SR leukemia; 93.4% in the experiment with RPMI-8226 leukemia; 84.9% with OVCAR-8 ovarian; 105% in the experiment with OVCAR-5 ovarian; 83.3% in the experiment on SK-OV-3 ovarian; 79.5% with IGROV1 ovarian. The growth is 64% in the experiment with OVCAR-3 ovarian; 82.3% in the experiment with HS 578T breast; 60.8% in the experiment with NCI/ADR-RES ovarian; 69% in the experiment on T-47D breast; 90.1% with BT-549 breast; 5.24% (active) in the experiment with MDA-MB-435 melanoma. Moreover, the growth was 51% in the experiment on SW-620 colon; 43.7% with MCF7 breast; 47.8% with HCT-116 colon; 92.5% with HCC-2998 colon; 68.6% in the experiment on KM12 colon.

In the case of `S=c1[nH]nc2ccccn12`, the growth in the experiment with SR leukemia was 95.7%; in the experiment on RPMI-8226 leukemia, 108%; in the experiment with OVCAR-8 ovarian, 125%; in the experiment with OVCAR-5 ovarian it was 108%; in the experiment on SK-OV-3 ovarian, 114%; with OVCAR-3 ovarian, 124%. Besides, the growth in the experiment on HS 578T breast was 98.5%; with NCI/ADR-RES ovarian, 100%; with T-47D breast, 106%; in the experiment on BT-549 breast, 110%; with MDA-MB-435 melanoma it was 108%; in the experiment on SW-620 colon, 105%. Also, the growth was 94.3% with MCF7 breast, 108% in the experiment with HCT-116 colon, 102% in the experiment on HCC-2998 colon and 116% with KM12 colon.
